Each structure is given as a SMILES string. In all, about 200,000 compounds went through this assay and about 330 (0.17%) were called active. This excerpt belongs to a sample that is enriched for actives. A number with no mark means an inactive call.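 How the source made its calls: active means activation factor of 2 or more at 20 µM, a signal rise over negative controls twice the positive control's; inactive means the rest.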 Where a SMILES comes first, the peptide text is derived from it. [ ]: non-standard residue; d: D form. ξ: configuration not given here. ξM = CSCCC(N)C(=O)O

The subject of the test is alkaline phosphatase, intestinal [Bos taurus]. The experiment in a line: bovine intestinal alkaline phosphatase activators, primary screen, biochemical, bovine IAP, CDP-star luminescence (AID 1016). Conditions: purified bovine IAP, 30 min, at 20 µM, active compounds read high, fold of DMSO-control signal, blank-subtracted.
For `O=C(CN1CCOCC1)Nc1c(Cl)cc(Cl)cc1Cl`, the activation factor was 1. Then `COc1cccc(NC(=S)C(C#N)=C2N(C)c3ccccc3N2C)c1`, with 1.1; and `CC1CN(C(=O)c2ccccc2NS(=O)(=O)c2cccc([N+](=O)[O-])c2)CC(C)O1` (stereo not drawn), with 0.9; and `Cc1ccccc1CCN(CC(=O)NC1CCCCC1)C(=O)c1csnn1`, with 1.

As for `Cc1ccc(NC(=O)c2csc3c2CCCC3)cc1`, the activation factor is 0.9. Next, `COc1ccc(/C=C/C(=O)NC(=S)NN2CCCCC2c2cccnc2)cc1` (stereo not drawn): 0.7; `O=C(CN1C(=O)/C(=C/c2ccccc2F)Sc2ccccc21)NCc1cccnc1`: 1.1; `CCOC(=O)c1c(NC(=O)Cn2nc(C(F)(F)F)cc2C)sc2c1CCC2`: 1. Next, `CC(=O)Nc1ccccc1OC(=O)N1CCOCC1`: 0.9. Next, `CCOC(=O)N1CCN(C(c2cccnc2)c2ccc3cccnc3c2O)CC1` (stereo not drawn): 1.3; `O=C(O)c1cccc(N=NN2CCCCCC2)c1`: 1.1. Consider `Cc1cccc(CSc2nnc(C)c(=O)n2N)c1`, for which the activation factor is 1.1. Next, `Cc1ccc(Oc2cc(NC(=O)CCCn3nc(C)c([N+](=O)[O-])c3C)cc([N+](=O)[O-])c2)cc1`: 0.9.

For the molecule `COC(=O)CNC(=O)C(CCSC)NC(C)=O` (stereo not drawn) (Ac-[ξM]-Gly-OMe), the activation factor is 1. Then `COc1ccc(CCNC(=O)CSc2nnc3ccc(-c4ccncc4)nn23)cc1`, with 1.1; and `CC(=O)Nc1ccc(NC(=O)CSCc2cnn(-c3ccccc3)c2-n2cccc2)cc1`, with 0.6. Then `COc1ccc(C2SCCN2S(=O)(=O)c2ccccc2)cc1OC` (stereo not drawn), with 1. Then `Cc1ccc(Sc2ccncc2S(N)(=O)=O)cc1`, with 0.5; and `O=C1C2C3C=CC(C3)C2C(=O)N1c1ccc(-c2nc3ccccc3c(=O)o2)cc1` (stereo not drawn), with 1.1.

With `Cc1c(Br)ccc(NC(=O)COc2ccccc2C(N)=O)c1C`, the activation factor is 0.9. Next, `NNC(=O)C1CC(O)CN1S(=O)(=O)c1ccc(Cl)cc1` (stereo not drawn): 1.1; `COc1ccccc1N1CCN(c2ccc([N+](=O)[O-])nc2)CC1`: 1.

Regarding `COc1ccccc1NC1=NC(c2ccc(Cl)cc2)N=C(N)N1` (stereo not drawn), the activation factor is 2.7 (active). `COC(=O)c1cccc([N+](=O)[O-])c1CS(=O)(=O)c1ccc(C)cc1`: the activation factor was 0.8.

Take `O=C1Nc2ccc([N+](=O)[O-])cc2C1=Nc1cccc(CO)c1`: the activation factor is 0.9.

In the case of `CN(C)S(=O)(=O)c1cc(NC(=O)CN2C(=O)NC3(CCCc4ccccc43)C2=O)ccc1Cl` (stereo not drawn), the activation factor is 1. As to `CC(C)C[C@H](NC(=O)Nc1cccc(C(F)(F)F)c1)C(=O)O`, the activation factor was 4.4 (active). Then `O=C(NCc1cccs1)c1ccc(Br)o1`, with 1; and `Cc1cc(C)nc(-n2ncc3c2CC(c2ccc(C(C)C)cc2)CC3=O)n1` (stereo not drawn), with 0.8; and `CCn1cc(/C=C2/SC(=S)NC2=O)c(C)n1`, with 1.1. Next, `CCOc1ccc(C(O)Cc2nc3ccccc3n2C)cc1` (stereo not drawn): 0.8. Next, `COc1ccc(/C=N/n2c(C)cc(C)cc2=O)cc1`: 1.2.

`CN(c1ccccc1)S(=O)(=O)c1cccc(NC(=O)Cc2c(F)cccc2Cl)c1`: the activation factor was 0.9.

Regarding `CCS(=O)(=O)N1Cc2ccccc2CC1C(=O)Nc1nc2ccc(F)cc2s1` (stereo not drawn), the activation factor is 1.

On to `CC(=O)c1ccc(NC(=O)C(C)NCc2ccc(Cl)cc2)cc1` (stereo not drawn), for which the activation factor was 0.9. Next, `COc1ccc(/C=N/NC(=O)CNC(=O)c2ccc(S(=O)(=O)N3CCCC3)cc2)c(OC)c1`: 1.1. Then `CCOC(=O)CN1CCC(c2ccccc2)CC1`, with 1. Next, `C/C(=C\c1ccco1)CN1CCC(N2CCC(C(=O)N3CCOCC3)CC2)CC1`: 1.1; `Cc1ccc2[nH]c(=O)c(CN3CCCCC3)c(-c3ccccc3)c2c1`: 1.1. Regarding `CCNS(=O)(=O)c1ccc(NC(=O)Nc2cccc(C(F)(F)F)c2)cc1`, the activation factor is 0.6. Then `CC(C)Nc1nnc(SCC(=O)/C=C2\N(C)c3ccccc3C2(C)C)s1`, with 1.1.

`Cc1cccc(C)c1NC(=O)C1CCCN1C(=O)OC(C)(C)C` (stereo not drawn): the activation factor was 0.8.

Take `Cc1ccccc1C1=NC(C(F)(F)F)(C(F)(F)F)c2c(n(-c3ccc(F)cc3)c(=O)[nH]c2=O)N1`: the activation factor was 0.9.

Turning to `COc1cccc(N(Cc2nnc3n2CCCCC3)C(=O)Nc2ccccc2F)c1`, the activation factor was 1.1. Next, `COc1ccccc1Nc1nc(N)nc(CN(C)C2CCCCC2)n1`: 0.9.

In the case of `O=C(O)c1ccc2c3c(cccc13)C(=O)N(OS(=O)(=O)c1ccccc1)C2=O`, the activation factor is 1.3. Then `Cc1ccc(S(=O)(=O)N2CCN(CC(=O)N/N=C/c3cc([N+](=O)[O-])ccc3Cl)CC2)cc1`, with 0.5; and `Oc1c(C(c2ccccn2)N2CCOCC2)ccc2cccnc12` (stereo not drawn), with 2 (active). Then `Cc1ccc(NC(=O)NC(=O)N(C2CCCCC2)S(=O)(=O)c2ccccc2)cc1`, with 1.1. Consider `[O-][n+]1c2c(nn1-c1ccc(Cl)c(Cl)c1)-c1nonc1CC2`, for which the activation factor is 1.1.

Regarding `CC(C)C(C)(C#N)NC(=O)CSc1nncn1-c1ccccc1` (stereo not drawn), the activation factor is 1. Then `Cc1ccc(Cl)c(NC(=O)CN(C)CC(=O)Nc2ccc(F)c(F)c2F)c1Cl`, with 1.3. Next, `CSc1ccc(C(=O)C2CCCN(C(=O)c3ccc(C)nc3)C2)cc1` (stereo not drawn): 1; `CCCC1OC23CCCCC2C(C#N)(C#N)C1(C#N)C(=N)O3` (stereo not drawn): 1.1; `NC(=O)C1CCN(C(=O)COc2cccc3cccnc23)CC1`: 1. In the case of `COc1cccc(-c2ccc(C#N)c(SCC(=O)NCCc3ccc(Cl)cc3)n2)c1`, the activation factor was 0.8.

Take `CCOC(=O)NN1C(=O)c2ccccc2NC1c1ccccc1O` (stereo not drawn): the activation factor is 1. Next, `O=C1c2ccccc2NC(c2ccccc2O)N1NS(=O)(=O)c1ccccc1` (stereo not drawn): 1; `COc1cccc(C(=O)Nc2cc3c(cc2Br)OCCCO3)c1`: 1.1; `N=c1c2c(-c3ccccc3)c(-c3ccccc3)n(Cc3ccccc3)c2ncn1CCCO`: 1.4.

`CCc1cc(-c2n[nH]c(=S)n2CC(C)C)cs1`: the activation factor is 1. In the case of `Cc1ccc([N+](=O)[O-])c(OCCCNCC(C)O)c1` (stereo not drawn), the activation factor is 1.

As to `O=[N+]([O-])c1cc(S(=O)(=O)N2CCCC2)ccc1NN=C1CCCC1`, the activation factor was 0.9. Next, `COc1ccc(C(CC(=O)c2ccccc2)S(=O)(=O)c2ccccc2)cc1` (stereo not drawn): 1; `COc1ccc(CC(=O)Nc2ccc3c(c2)CCC3)cc1S(=O)(=O)N1CCOCC1`: 1; `O=C(NCCC1=CCCCC1)C1CCN(Cc2cnn(-c3ccccc3)c2-n2cccc2)CC1`: 2.5 (active). Next, `COc1ccc(OC)c(NC(=S)N2CCc3ccccc3C2)c1`: 1.

Turning to `COC(=O)C1=NN(c2ccccc2)C2C(=O)N(c3ccccc3OC)C(=O)C12` (stereo not drawn), the activation factor was 0.9. Then `CC(=O)NCCC(=O)Nc1cc(S(=O)(=O)N2CCOCC2)ccc1N1CCOCC1`, with 1; and `CCn1c(SCC(=O)Nc2ccccc2F)nc2c(c1=O)SC(C)C2` (stereo not drawn), with 2 (active). On to `Cc1cc(C)c(NC(=S)N2CCCC2C(=O)O)c(C)c1` (stereo not drawn), for which the activation factor was 0.7. For `CC(=O)c1sc(N/N=C/c2ccc(C(C)C)cc2)nc1C`, the activation factor is 0.9. For `O=C(NN1C(=O)C2C3C=CC(O3)C2C1=O)c1ccncc1` (stereo not drawn), the activation factor is 0.8. Then `Cc1ccc(-n2cnc3ncnc(-c4ccccc4)c32)cc1`, with 1.1. Then `CCCNC(=S)N1CCCC(c2nc3ccccc3[nH]2)C1` (stereo not drawn), with 1.1. Then `COc1ccc(CCNC(=O)CSc2nc(-c3ccc(OC)c(OC)c3)ccc2C#N)cc1`, with 2.1 (active); and `Clc1cccc(CN2COc3c(cc(Cl)c4cccnc34)C2)c1`, with 0.8; and `NS(=O)(=O)c1ccc(NC(=O)COC(=O)C2(c3ccc(F)cc3)CCCC2)cc1`, with 2.7 (active).

As to `Cc1cc2oc(=O)cc(CN3CCN(S(=O)(=O)c4cccs4)CC3)c2cc1C(C)C`, the activation factor was 0.9. Then `COc1ccc(F)c(-c2nc(CN3CCC(c4ccccc4)CC3)c(C)o2)c1`, with 1.1; and `COCCn1c(=NC(=O)c2ccccc2[N+](=O)[O-])sc2cc(S(C)(=O)=O)ccc21`, with 1.2.

`COc1ccc(C2/C(=C(/O)c3ccccc3)C(=O)C(=O)N2c2ncccn2)cc1OC` (stereo not drawn): the activation factor is 1. Next, `Clc1ccc(-c2nc3ccccn3c2CN2CCSCC2)cc1`: 1.

In the case of `O=C(COC(=O)c1cc([N+](=O)[O-])ccc1NCc1ccccc1)NC1CCCCC1`, the activation factor was 1. Regarding `CC(=O)c1cccc(NC(=O)[C@@H](NC(N)=O)C(C)C)c1`, the activation factor was 0.9. Then `COc1ccccc1NC1=NC2(CCCC2)N=C(N)N1`, with 0.9; and `CC1Cc2ccccc2N1C(=O)CSc1nnc(C2CC2)n1C` (stereo not drawn), with 1; and `Cc1[nH]nc(SCC(=O)NCC(C)C)c1[N+](=O)[O-]`, with 1.2. Next, `C=CCC(CC=C)(C(N)=O)c1ccccc1`: 1.

Turning to `CCN(CC)S(=O)(=O)c1ccc(OC(C)C)c(N)c1`, the activation factor is 1. Next, `COCCNc1cc(NCCOC)c([N+](=O)[O-])cc1[N+](=O)[O-]`: 1.3. Next, `CCS(=O)(=O)c1ccc(O)c(NC(=O)COc2ccc(Cl)cc2)c1`: 1.

As for `C1=C(CCNc2ncnc3c2cnn3-c2ccccc2)CCCC1`, the activation factor was 0.9.

For the molecule `CCOC(=O)Cn1c2c(c(-c3ccccc3OC)cc1=O)CCCC2`, the activation factor was 2.1 (active). Then `CCc1ccc(Nc2nnc(SCC(=O)c3ccc4c(c3)NC(=O)CO4)s2)cc1`, with 1.2; and `O=[N+]([O-])c1cc(S(=O)(=O)Nc2cccc(Cl)c2)ccc1N=Nc1c(O)[nH]c2ccccc12`, with 0.8; and `CN(C)S(=O)(=O)c1cccc(NC(=O)COC(=O)C2(c3ccccc3F)CCCC2)c1`, with 1.1. As for `CS(=O)(=O)n1nc(-c2ccco2)nc1N`, the activation factor is 1.2.

These data come from PubChem BioAssay AID1016 (Sanford-Burnham Center for Chemical Genomics, 2008).
